Anthrax LF prot: inhibitors of Bacillus anthracis lethal factor protease. P15917. multiplex microsphere protease cleavage assay, LF. inhibition, % at 10 µM. 0.12% of 360,000 active
Target sequence (P15917 whole entry, looked up): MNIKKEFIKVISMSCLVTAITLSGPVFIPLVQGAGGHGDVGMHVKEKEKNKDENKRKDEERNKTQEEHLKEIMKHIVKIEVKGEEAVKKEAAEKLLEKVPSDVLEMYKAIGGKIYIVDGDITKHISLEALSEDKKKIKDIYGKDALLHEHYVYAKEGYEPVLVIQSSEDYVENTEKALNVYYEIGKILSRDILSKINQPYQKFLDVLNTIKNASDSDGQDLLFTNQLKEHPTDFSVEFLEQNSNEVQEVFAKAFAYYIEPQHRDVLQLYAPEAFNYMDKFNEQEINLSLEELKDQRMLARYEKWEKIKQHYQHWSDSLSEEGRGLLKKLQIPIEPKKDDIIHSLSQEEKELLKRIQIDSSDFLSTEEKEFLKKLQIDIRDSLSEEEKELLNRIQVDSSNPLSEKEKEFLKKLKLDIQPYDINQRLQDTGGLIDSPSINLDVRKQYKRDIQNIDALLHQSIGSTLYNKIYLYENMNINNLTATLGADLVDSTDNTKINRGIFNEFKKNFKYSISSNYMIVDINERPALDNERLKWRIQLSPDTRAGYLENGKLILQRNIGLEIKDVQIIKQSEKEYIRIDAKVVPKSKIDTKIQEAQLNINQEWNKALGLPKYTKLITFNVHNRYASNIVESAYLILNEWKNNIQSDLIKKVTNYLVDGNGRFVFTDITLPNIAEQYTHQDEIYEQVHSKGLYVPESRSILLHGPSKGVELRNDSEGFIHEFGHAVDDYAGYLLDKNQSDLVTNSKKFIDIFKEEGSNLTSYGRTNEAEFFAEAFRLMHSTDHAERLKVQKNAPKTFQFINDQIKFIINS
BoNT-F LC inh: inhibitors of Botulinum neurotoxin F light chain protease; 0.22% of 360,000 active; Multiplex microsphere protease cleavage assay, flow cytometry; AID 588497; inhibition, % at 10 µM; in the data active means inhibition above about 35%, passing the limit was not always enough; inconclusive means no clear call, values can overlap the other calls
Bead autofluor: counter-screen for toxin protease inhibitors: compound fluorescence | compound autofluorescence counterscreen, microsphere flow cytometry; stronger effect = higher value | fluorescence intensity (concentration not given with the values) | 3.1% of 360,000 active | AID 624483; in the data active means fluorescence intensity above about 16000; inconclusive means no clear call, values can overlap the other calls
BoNT A protease: BoNT A light chain protease inhibition; inhibition, % at 10 µM; 0.17% of 360,000 active; multiplex microsphere protease substrate cleavage, flow cytometry; AID 588499
FBA Mtb inh: Mtb fructose-bisphosphate aldolase inhibition. 2.3% of 360,000 active. inhibition, % at 1 µM. purified M. tuberculosis FBA, fluorescence read-out; in the data active means inhibition above about 27%
GDH-TPI inh: GDH-TPI coupled enzyme inhibition counter-screen; GDH-TPI coupled enzyme counterscreen, NADH absorbance; 1.2% of 360,000 active; AID 588335; inhibition, % at 4.8 µM; in the data active means inhibition above about 30%
A number is an active result. In the library only some 6.7% were active in any assay of this set; here they are far more common. Unless noted, no stated cut-off is given here; in the data, active means inhibition above about 30%; inconclusive means no clear call, values can overlap the other calls; inactive means below that.

Clc1ccc(-c2nnc(-c3cccnc3)o2)cc1 was read as Anthrax LF prot inactive, BoNT-F LC inh inconclusive, Bead autofluor inactive, BoNT A protease inactive, FBA Mtb inh inactive and GDH-TPI inh inactive.
Screening COc1ccc(C=C2C(=O)OC(C)(C)OC2=O)cc1OC returned Anthrax LF prot inactive, BoNT-F LC inh inactive, Bead autofluor inactive, BoNT A protease inactive, FBA Mtb inh inactive and GDH-TPI inh inactive.
COC(=O)c1cc(NC(=O)C2COc3ccccc3O2)ccc1Cl (stereo not drawn) was read as Anthrax LF prot inactive, BoNT-F LC inh inactive, Bead autofluor 21646, BoNT A protease inactive, FBA Mtb inh inactive and GDH-TPI inh inactive.
For CC(C)c1cc(NC(=O)CCl)on1 the results were Anthrax LF prot inactive, BoNT-F LC inh inactive, Bead autofluor inactive, BoNT A protease inactive, FBA Mtb inh inactive and GDH-TPI inh inactive.
`O=C(Nc1ccn(Cc2ccc(Cl)cc2)n1)c1ccc2c(c1)OCO2` gave Anthrax LF prot inactive, BoNT-F LC inh inactive, Bead autofluor 24410, BoNT A protease inactive, FBA Mtb inh inactive and GDH-TPI inh inactive.
Screening Cc1c(C(=O)Nc2nc3ccccc3[nH]2)oc2ccccc12 returned Anthrax LF prot inactive, BoNT-F LC inh inactive, Bead autofluor inactive, BoNT A protease inactive, FBA Mtb inh inactive and GDH-TPI inh 33.
Screening FC(F)(F)c1cc(-c2cccs2)nc2ncnn12 returned Anthrax LF prot inactive, BoNT-F LC inh inactive, Bead autofluor inactive, BoNT A protease inactive, FBA Mtb inh active and GDH-TPI inh inactive.
For N#C/C(=C(/O)c1ccco1)c1nc2ccccc2s1 the results were Anthrax LF prot inactive, BoNT-F LC inh inconclusive, Bead autofluor inactive, BoNT A protease inactive, FBA Mtb inh inactive and GDH-TPI inh 56.
Cc1ccc(C2CC(=O)Nc3cc4c(cc32)OCO4)o1 (stereo not drawn) was read as Anthrax LF prot inactive, BoNT-F LC inh inactive, Bead autofluor 23026, BoNT A protease inactive, FBA Mtb inh inactive and GDH-TPI inh inactive.
`CCOC(=O)c1cc2c(c(CSc3nc4ccccc4c(=O)n3Cc3ccco3)c1)OCOC2` gave Anthrax LF prot inactive, BoNT-F LC inh inactive, Bead autofluor 20266, BoNT A protease inactive, FBA Mtb inh inactive and GDH-TPI inh inactive.
For CCOc1nc(NCCc2ccc(OC)c(OC)c2)nc(N2CCN(c3ccc(OC)cc3)CC2)n1 the results were Anthrax LF prot inactive, BoNT-F LC inh inactive, Bead autofluor 23445, BoNT A protease inactive, FBA Mtb inh inactive and GDH-TPI inh inactive.
O=C(Nc1nc(-c2cccc3ccccc23)cs1)c1ccc2c(c1)S(=O)(=O)c1ccccc1C2=O was read as Anthrax LF prot inactive, BoNT-F LC inh inactive, Bead autofluor inactive, BoNT A protease inactive, FBA Mtb inh inactive and GDH-TPI inh inactive.
`C=C(C)Cn1c2ccc(NC(=O)NCCc3cccs3)cc2c(=O)n1C` gave Anthrax LF prot inactive, BoNT-F LC inh inactive, Bead autofluor inactive, BoNT A protease inactive, FBA Mtb inh 181.9 and GDH-TPI inh inactive.
COc1cc(/C=C2/N=C(C3CCCCC3)OC2=O)cc(OC)c1OC was read as Anthrax LF prot inactive, BoNT-F LC inh inactive, Bead autofluor 20975, BoNT A protease inconclusive, FBA Mtb inh inactive and GDH-TPI inh inactive.
For CCOC(=O)c1[nH]c2ccc(F)cc2c1NC(=O)CCN1CCOCC1 the results were Anthrax LF prot inactive, BoNT-F LC inh inactive, Bead autofluor inactive, BoNT A protease inactive, FBA Mtb inh inactive and GDH-TPI inh inactive.
Screening COc1ccc(-n2c(Cc3cccn3C)nnc2SCC(=O)N2CCC(C)CC2)cc1 returned Anthrax LF prot inactive, BoNT-F LC inh inactive, Bead autofluor inactive, BoNT A protease inactive, FBA Mtb inh inactive and GDH-TPI inh inactive.
Screening COc1cc(CC(=O)Nc2nccs2)cc(OC)c1OC returned Anthrax LF prot inactive, BoNT-F LC inh inactive, Bead autofluor 22884, BoNT A protease inconclusive, FBA Mtb inh inactive and GDH-TPI inh inactive.
Cc1ccc(/C=C2\C(=O)NC(=O)N(CC3CCCO3)C2=O)s1 (stereo not drawn) was read as FBA Mtb inh inactive and GDH-TPI inh inactive.
For N#CCSc1nnc(COc2cccc3ccccc23)n1-c1ccccc1 the results were Anthrax LF prot inactive, BoNT-F LC inh inactive, Bead autofluor inactive, BoNT A protease inactive, FBA Mtb inh inactive and GDH-TPI inh inactive.
